This is an account of results in PubChem BioAssay.

Assay [1] in a line: reducers of endogenous Her2 protein level, primary screen, SKBR3 breast tumor cells, AlphaScreen, ATP viability (AID 461;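 active = Her2 level under about 52% in both replicate screens, with viability over 70% of control, limit read from the data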;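 for Her2 level: lower value means less Her2 protein in the cells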;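 for viability: percent of carrier control wells set as 100% viability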). The note with it: 18-24 h, measured here: SKBR3 viability, ATP luminescence, at 10 µM.
The target in assay [2] is Receptor tyrosine-protein kinase erbB-2 (Homo sapiens) (UniProt P04626). The assay is described as above. The note with it: 18-24 h, at 10 µM, stronger effect = lower value.
Receptor tyrosine-protein kinase erbB-2 (Homo sapiens), sequence (P04626 whole entry, looked up): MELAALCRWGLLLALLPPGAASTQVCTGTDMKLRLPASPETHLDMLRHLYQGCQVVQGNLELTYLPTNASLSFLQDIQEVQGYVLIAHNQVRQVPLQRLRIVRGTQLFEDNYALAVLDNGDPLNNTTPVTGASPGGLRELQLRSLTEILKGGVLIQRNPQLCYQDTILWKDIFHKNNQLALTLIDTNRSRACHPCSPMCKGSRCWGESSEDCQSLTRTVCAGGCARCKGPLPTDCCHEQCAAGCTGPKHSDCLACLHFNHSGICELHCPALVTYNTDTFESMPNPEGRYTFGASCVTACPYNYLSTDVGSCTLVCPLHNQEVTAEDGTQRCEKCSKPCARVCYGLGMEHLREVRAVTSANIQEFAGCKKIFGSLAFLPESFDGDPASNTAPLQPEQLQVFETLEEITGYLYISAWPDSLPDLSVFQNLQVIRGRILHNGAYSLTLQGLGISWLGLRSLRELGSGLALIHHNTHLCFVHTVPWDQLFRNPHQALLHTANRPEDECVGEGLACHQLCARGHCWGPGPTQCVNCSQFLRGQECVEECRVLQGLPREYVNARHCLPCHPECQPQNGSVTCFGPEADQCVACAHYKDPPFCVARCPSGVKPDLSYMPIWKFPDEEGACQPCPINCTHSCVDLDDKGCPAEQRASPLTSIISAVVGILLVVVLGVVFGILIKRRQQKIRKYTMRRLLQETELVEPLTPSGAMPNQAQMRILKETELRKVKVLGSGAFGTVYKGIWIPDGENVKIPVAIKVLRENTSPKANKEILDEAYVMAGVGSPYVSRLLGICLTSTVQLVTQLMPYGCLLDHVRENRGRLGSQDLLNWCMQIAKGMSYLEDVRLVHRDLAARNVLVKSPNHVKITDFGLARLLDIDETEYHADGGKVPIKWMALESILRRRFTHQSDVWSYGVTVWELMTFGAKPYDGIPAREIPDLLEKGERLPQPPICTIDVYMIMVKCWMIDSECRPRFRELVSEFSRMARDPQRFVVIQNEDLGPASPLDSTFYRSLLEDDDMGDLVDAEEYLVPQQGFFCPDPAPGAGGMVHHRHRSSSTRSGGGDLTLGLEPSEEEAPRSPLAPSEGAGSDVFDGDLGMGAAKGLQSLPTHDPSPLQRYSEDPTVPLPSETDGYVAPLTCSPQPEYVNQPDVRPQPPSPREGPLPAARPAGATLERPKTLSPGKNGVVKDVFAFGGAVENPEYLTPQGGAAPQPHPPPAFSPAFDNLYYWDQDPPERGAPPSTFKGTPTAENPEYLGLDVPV
Assay [3] in a line: SK-BR-3 cell growth inhibitors, pilot screen, 24 h, human (AID 572;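 active = viability at or below 10% of carrier control in both of two separate runs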;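 note: compound exposure lasted between 18 and 24 h rather than exactly 24 h; 100% = carrier-treated control wells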). The conditions noted are these: SK-BR-3 viability, CellTiter-Glo luminescence, at 10 µM, stronger effect = lower value.
A short description of assay [4]: HUVEC growth inhibition – cell-based, human, primary screen (AID 575;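 active = viability at or below 30% in both replicate assays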;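 note: 100% = median of untreated cell wells with 0.1% DMSO on each plate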). The conditions noted are these: HUVEC proliferation, CellTiter-Glo luminescence, 72 h; at 10 µM; stronger effect = lower value.
A short description of assay [5]: growth inhibitors of H69AR lung tumor, primary screen, human, duplicate replicates (AID 580;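 active = viability at or under a set limit in both replicates, limit being median viability minus 3 SD, cut at about 48% in these data, passing the limit was not always enough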;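 note: 100% = mean luminescence of untreated wells and 0% = no signal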). The note with it: H69AR lung tumor cells viability, ATP luminescence, 72 h; at 10 µM; stronger effect = lower value.
Assay [6] in a line: reversal of MRP1-mediated doxorubicin resistance, pilot screen, H69AR cells, doxorubicin co-treatment (AID 601;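 active = viability loss from added drug above about 55%, and viability with drug at most 40%, in both replicates, limit read from the data, passing the limit was not always enough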). The note with it: CellTiter-Glo, 72 h, at 10 µM; for differential viability (reversal): stronger effect = higher value.
A short description of assay [7]: 384-well plate pilot, post-Golgi transport modulator project, inhibition of yeast transport mutant growth (AID 636; in the data active = inhibition above about 31%). The conditions noted are these: absorbance 615 nm, about 18 h, stronger effect = higher value.
Assay [8] in a line: growth suppression of yeast trafficking mutant, preliminary HTS, modulators of trafficking downstream of Golgi apparatus project, 1536-format plate, OD 615 nm (AID 637; in the data active = inhibition above about 30%). The conditions noted are these: yeast transport mutant growth, absorbance 615 nm, 18 h; stronger effect = higher value.
Assay [9] is described as follows: OD615 S. cerevisiae growth inhibition, permissive medium, pilot counter-assay, permissive growth control for S. cerevisiae lifespan shortening project (AID 705;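 active = growth inhibition above 25% in both replicates, a cutoff set 3 SD above the mean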). The conditions noted are these: OD615, 24 h, at 10 µM, stronger effect = higher value.
Assay [10] is described as follows: Restrictive medium S. cerevisiae growth inhibition, OD615, pilot screen of yeast lifespan reduction project, restrictive growth control (AID 706;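 active = growth inhibition above a set limit, 3 SD over mean compound inhibition, in both replicates, cut at about 43% in these data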;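 note: modified DeaD lifespan yeast strain shifted to restrictive glucose medium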). The conditions noted are these: OD615, 48 h, at 10 µM, stronger effect = higher value.
The nature of assay [11]: viability gain of MRP-1-high H69AR cells under doxorubicin, pilot screen, MRP-1 activator project, CellTiter-Glo, duplicate (AID 807;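 active = viability increase at or above a cutoff of the median across tested compounds plus 3 SD, cut at about 8.5% in these data, passing the limit was not always enough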;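 note: compound pretreatment 18-22 h then 72 h combined with doxorubicin; 0% = doxorubicin alone and 100% = vehicle without doxorubicin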). The note with it: H69AR viability with doxorubicin, CellTiter-Glo luminescence; at 10 µM; stronger effect = higher value.
A short description of assay [12]: growth suppression of beta-catenin knockout HCT116, pilot screen, human colon tumor cells (AID 823;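 active = cell viability at or below a set limit in both duplicate runs, the limit being the all-compound median minus 4 SD, cut at about 23% in these data, passing the limit was not always enough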;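 note: 0% = wells killed by 20 µM Hyamine and 100% = untreated DMSO cell wells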). The conditions noted are these: CellTiter-Glo, 60 h, at 10 µM, stronger effect = lower value.
Assay [13] can be described thus: growth suppression of PTEN-deleted HCT116, pilot screen, cell-based, HCT116 clonal line, CellTiter-Glo (AID 824).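 Note: 0% = 20 µM Hyamine control and 100% = vehicle cell control.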 The conditions noted are these: 60 h, at 10 µM, stronger effect = lower value.
Assay [14] in a line: inhibitors of the yeast RAM network, pilot screen, dse1pr::URA3 reporter, 5-FOA selection (AID 869;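 active = inhibition over a set limit, the all-compound mean plus 3 SD, in both replicate runs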;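 note: 0% = DMSO wells with no growth and 100% = 10 µM 1-NA-PP1 with full growth; RAM network block rescues cells from 5-FOA so hits raise OD615 growth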). The note with it: S. cerevisiae dse1pr::URA3 5-FOA growth, OD615, 2 d; at 10 µM; stronger effect = higher value; strain carries analog-sensitive mutant Cbk1 kinase.
Assay [15] can be described thus: RAM signaling pathway blockade in yeast – S. cerevisiae, Pdr1DBD-CYC8 efflux-inhibited sensitized strain, primary screen (AID 1298;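 active = RAM network inhibition above 8.4% in each of two replicates, 3 SD over the compound average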;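 note: 0% = DMSO untreated cells without growth and 100% = 10 µM 1-NA-PP1 full growth; higher means more yeast growth rescued from 5-FOA killing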). The note with it: S. cerevisiae cbk1-as DSE1-URA3 strain, 5-FOA growth OD615, 2 d; at 50 µM; stronger effect = higher value.
Where [16] appears, read: H69AR cells + 2 uM doxorubicin, measured here: viability with 2 uM doxorubicin, stronger effect = lower value.
[17] abbreviates: H69AR cells, compound alone cytotoxicity.

SMILES strings stand for the structures. Records with an inconclusive call do not appear. Activity calls are given as the source filed them.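 Rule for the calls, unless noted: active = viability at or below 27.92% in each of two runs, the all-compound median minus 4 SD; inconclusive = no clear call, values can overlap the other calls; inactive = the rest.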

`Cc1cccc(-n2ncc3c(NCCCn4ccnc4)ncnc32)c1`: the viability is 91.5% in assay [1]; 91.5% (inactive) in assay [3]; 111% (inactive) in assay [4]; 88.6% (inactive) in assay [5]; 84.9% in [6] (setting [16]); 88.6% in [6] (setting [17]). In addition, the viability in assay [12] was 92.9% (inactive); in assay [13], 99.5% (inactive). Besides, the Her2 level in [2] was 93.5% (inactive). Besides, the differential viability (reversal) in assay [6] (H69AR cells + 2 uM doxorubicin) is 3.66% (inactive). Also, the inhibition was 2.13% (inactive) in [7], -3.67% (inactive) in [8] and 1.1% (inactive) in assay [14]. The growth inhibition in assay [9] was -2.31% (inactive); in [10] it was -0.87% (inactive). In addition, in assay [11], the viability increase was -0.65% (inactive). The RAM network inhibition in [15] was -0.32% (inactive).
In the case of `COCCNC(=O)CN1C(=O)CSc2ncccc21`, the viability in assay [1] is 83.5%; in assay [3], 83.5% (inactive); in assay [4] it was 97.8% (inactive); in assay [5], 86.4% (inactive); in assay [6] (setting [16]), 95.1%; in assay [6] (setting [17]) it was 86.4%. Besides, the viability in assay [12] was 102% (inactive); in assay [13], 92% (inactive). For the same compound, the Her2 level in assay [2] is 88% (inactive). Besides, in assay [6] (H69AR cells + 2 uM doxorubicin), the differential viability (reversal) was -8.7% (inactive). Moreover, the inhibition in assay [7] is -4.67% (inactive); in [8] it was -0.33% (inactive); in assay [14] it was 1.92% (inactive). In addition, the growth inhibition was 2.19% (inactive) in assay [9] and -5.72% (inactive) in assay [10]. For the same compound, the viability increase in [11] is -0.21% (inactive). Besides, in assay [15], the RAM network inhibition is 0.97% (inactive).
With `Cc1cccc(-n2ncc3c(NCCCO)ncnc32)c1`, the viability in assay [1] is 95.5%; in [3], 95.5% (inactive); in assay [4], 86.4% (inactive); in assay [5], 88.3% (inactive); in [6] (setting [16]), 80.7%; in assay [6] (setting [17]) it was 88.3%. Further, the values for the viability in assay [12] and in [13] were 112% (inactive) and 104% (inactive), respectively. The Her2 level in assay [2] was 118% (inactive). Further, the differential viability (reversal) in assay [6] (H69AR cells + 2 uM doxorubicin) was 7.59% (inactive). For the same compound, the inhibition in assay [7] was 2.4% (inactive); in [8] it was -2.5% (inactive); in [14], 0.64% (inactive). For the same compound, the growth inhibition is -12.1% (inactive) in assay [9] and -8.93% (inactive) in [10]. Moreover, the viability increase in assay [11] is 0.27% (inactive). The RAM network inhibition in assay [15] is -0.67% (inactive).
Take `Cc1ccc(-c2noc(CN3C(C)CCCC3C)n2)cc1` (stereo not given): the viability in [1] was 93.5%; in assay [3], 93.5% (inactive); in assay [4], 114% (inactive); in assay [5] it was 89.3% (inactive); in [6] (setting [16]), 83.7%; in assay [6] (setting [17]) it was 89.3%. Besides, the figures for the viability in assay [12] and in assay [13] were 98.8% (inactive) and 95.9% (inactive), respectively. Also, the Her2 level in assay [2] is 100% (inactive). Also, the differential viability (reversal) in [6] (H69AR cells + 2 uM doxorubicin) is 5.67% (inactive). The inhibition is -3.73% (inactive) in assay [7], 2.33% (inactive) in assay [8] and 0.67% (inactive) in assay [14]. Besides, the growth inhibition in assay [9] was -3.56% (inactive); in [10], 4.79% (inactive). Also, the viability increase in [11] was 3.23% (inactive). Further, the RAM network inhibition in assay [15] is 4.84% (inactive).
For the compound `CCOCCCNC(=O)CN1CCN(Cc2ccccc2C)C1=O`, the viability was 83.5% in [1]; 83.5% (inactive) in [3]; 97.8% (inactive) in assay [4]; 97% (inactive) in assay [5]; 89.9% in assay [6] (setting [16]); 97% in [6] (setting [17]). The viability is 94.7% (inactive) in assay [12] and 86.8% (inactive) in assay [13]. The Her2 level in assay [2] was 96% (inactive). Further, the differential viability (reversal) in [6] (H69AR cells + 2 uM doxorubicin) is 7.06% (inactive). The inhibition was -6.8% (inactive) in [7], -7.7% (inactive) in [8] and 1.54% (inactive) in assay [14]. Moreover, the results for the growth inhibition in assay [9] and in assay [10] were -4.88% (inactive) and 6.12% (inactive), respectively. In addition, the viability increase in [11] is 0.02% (inactive). Further, in assay [15], the RAM network inhibition was 1.29% (inactive).
Turning to `CCCCn1c(SCC(=O)OCC)nc2c1c(=O)[nH]c(=O)n2C`, the viability in assay [1] was 100%; in [3], 100% (inactive); in assay [4], 96.8% (inactive); in assay [5], 97.3% (inactive); in assay [6] (setting [16]) it was 96.8%; in assay [6] (setting [17]) it was 97.3%. For the same compound, the viability in [12] was 94.4% (inactive); in assay [13], 91.6% (inactive). Also, in [2], the Her2 level was 93% (inactive). In addition, the differential viability (reversal) in assay [6] (H69AR cells + 2 uM doxorubicin) is 0.46% (inactive). Also, the inhibition in [7] is -2.53% (inactive); in assay [8], 0.33% (inactive); in [14], 1.31% (inactive). The growth inhibition is 0.935% (inactive) in assay [9] and 1.66% (inactive) in assay [10]. Also, the viability increase in [11] is -2.5% (inactive). The RAM network inhibition in assay [15] was 0.35% (inactive).
Regarding `CCN1CCN(CCCNC(=O)c2cc3sccc3n2CC)CC1`, the viability was 96.5% in [1]; 96.5% (inactive) in assay [3]; 99% (inactive) in assay [4]; 89.4% (inactive) in assay [5]; 91% in [6] (setting [16]); 89.4% in assay [6] (setting [17]). In addition, the viability is 96.9% (inactive) in assay [12] and 98.6% (inactive) in assay [13]. In [2], the Her2 level was 120% (inactive). Also, the differential viability (reversal) in [6] (H69AR cells + 2 uM doxorubicin) was -1.6% (inactive). The inhibition is -0.27% (inactive) in assay [7], 3% (inactive) in assay [8] and 0.865% (inactive) in assay [14]. Moreover, the growth inhibition in assay [9] was -3.32% (inactive); in [10], -3.54% (inactive). Besides, the viability increase in assay [11] was -1.72% (inactive). Further, the RAM network inhibition in assay [15] was 1.23% (inactive).
On to `CCCCOCCCNC(=O)COc1ccccc1`, for which the viability in assay [1] is 103%; in assay [3], 103% (inactive); in assay [4], 102% (inactive); in assay [5], 94.1% (inactive); in [6] (setting [16]) it was 96.4%; in assay [6] (setting [17]), 94.1%. Further, the values for the viability in assay [12] and in assay [13] were 94.5% (inactive) and 97.5% (inactive), respectively. For the same compound, in assay [2], the Her2 level was 104% (inactive). For the same compound, the differential viability (reversal) in assay [6] (H69AR cells + 2 uM doxorubicin) was -2.32% (inactive). The inhibition in assay [7] was -5.54% (inactive); in assay [8] it was -2.46% (inactive); in assay [14], 0.215% (inactive). Moreover, the results for the growth inhibition in [9] and in assay [10] were -2.82% (inactive) and -5.04% (inactive), respectively. Also, in assay [11], the viability increase was -1.43% (inactive). Also, the RAM network inhibition in assay [15] is -0.62% (inactive).
For `C=CCNC(=O)CSc1nc2sc(C)c(C)c2c(=O)[nH]1`, the viability in assay [1] is 96.5%; in assay [3] it was 96.5% (inactive); in [4], 90.1% (inactive); in assay [5], 78.2% (inactive); in [6] (setting [16]) it was 85.7%; in assay [6] (setting [17]) it was 78.2%. Besides, the viability is 110% (inactive) in assay [12] and 97.1% (inactive) in assay [13]. The Her2 level in assay [2] is 95.5% (inactive). The differential viability (reversal) in assay [6] (H69AR cells + 2 uM doxorubicin) was -7.53% (inactive). The inhibition was -3.33% (inactive) in [7], 1% (inactive) in assay [8] and 3.06% (inactive) in [14]. Further, the values for the growth inhibition in [9] and in [10] were -10.2% (inactive) and -4.47% (inactive), respectively. Moreover, the viability increase in assay [11] was -1.02% (inactive). The RAM network inhibition in [15] is 5.1% (inactive).
For `COc1ccc(NS(=O)(=O)c2ccc(NC(C)=O)cc2)cc1OC`, the viability in assay [1] is 98.5%; in assay [3], 98.5% (inactive); in [4] it was 83.5% (inactive); in [5], 94.5% (inactive); in assay [6] (setting [16]), 89.5%; in assay [6] (setting [17]), 94.5%. Besides, the viability in assay [12] was 85.4% (inactive); in assay [13] it was 85.2% (inactive). For the same compound, the Her2 level in assay [2] was 99% (inactive). The differential viability (reversal) in assay [6] (H69AR cells + 2 uM doxorubicin) is 4.97% (inactive). Besides, the figures for the inhibition in assay [7], in assay [8] and in [14] were 2.69% (inactive), 35.7% (active) and 1.85% (inactive), respectively. The growth inhibition in assay [9] was 0.65% (inactive); in [10], -9.44% (inactive). For the same compound, the viability increase in assay [11] is 0.44% (inactive). Moreover, in [15], the RAM network inhibition was -1.59% (inactive).
